Test results reported in PubChem BioAssay (NCATS).
Records with an inconclusive call do not appear. Calls of active or inactive are those of the source. Calls come from the whole dose curve; as a rule, active = well fitted curve in the direction sought with a large enough effect; inconclusive = small, poorly fitted or top-dose-only effect, or another doubt; inactive = no such curve, though single readings can be large; an effect the other way counts as inactive or inconclusive.

Tests used:
[1] = qHTS of pediatric cancer cell lines to identify multiple opportunities for drug repurposing: Primary screen for TC32 cells (AID 1347089); note: nearly all actives have a fitted effect of over 60% in size; note: potency is the fitted concentration of half-maximal effect
In short: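 TC32 cells, 500-1,000/well in growth medium, compound-treated 48 h at 37 °C; viability from CellTiter-Glo luminescence. Primary screen: MIPE 11-point (0.78 nM–46 µM final), NPC 8-point (0.59 nM–46 µM final); confirmatory at 11-point dilutions.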

[2] = qHTS of pediatric cancer cell lines to identify multiple opportunities for drug repurposing: Primary screen for DAOY cells (AID 1347090); note: nearly all actives have a fitted effect of over 55% in size; note: potency is the fitted concentration of half-maximal effect
In short: (§1)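 Cell viability, CellTiter-Glo luminescence; 500-1,000 cells/well, 8- or 11-point titration, 48 h compound exposure at 37 degrees C, 5% CO2. Controls: DMSO neutral, bortezomib 2.3 µM final as positive.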

[3] = qHTS of pediatric cancer cell lines to identify multiple opportunities for drug repurposing: Primary screen for SJ-GBM2 cells (AID 1347091); note: potency is the fitted concentration of half-maximal effect
In short: as §1

[4] = qHTS of pediatric cancer cell lines to identify multiple opportunities for drug repurposing: Primary screen for A673 cells (AID 1347092); note: nearly all actives have a fitted effect of over 45% in size; note: potency is the fitted concentration of half-maximal effect
In short: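 A673 cells (500-1,000 cells/well) were treated 48 hours at 37 degrees C with compounds at 11-point (0.78 nM to 46 µM) or 8-point (0.59 nM to 46 µM) dilutions. Viability read by CellTiter-Glo luminescence; concentration-response curves fitted.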

[5] = qHTS of pediatric cancer cell lines to identify multiple opportunities for drug repurposing: Primary screen for SK-N-MC cells (AID 1347093); note: potency is the fitted concentration of half-maximal effect
In short: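 Metabolically active cells were quantified by ATP-dependent luminescence (CellTiter-Glo, 15 min at room temperature) following 48 h treatment. Cells had been plated at 500-1,000 per well and settled for 5 h beforehand.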

[6] = qHTS of pediatric cancer cell lines to identify multiple opportunities for drug repurposing: Primary screen for BT-37 cells (AID 1347094); note: potency is the fitted concentration of half-maximal effect
In short: (§2)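 Quantitative HTS format: each compound titrated (MIPE 11 points from 0.78 nM, NPC 8 points from 0.59 nM) onto cells plated 5 hours earlier. After 48 h at 37 degrees C, CellTiter-Glo luminescence was recorded.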

[7] = qHTS of pediatric cancer cell lines to identify multiple opportunities for drug repurposing: Primary screen for NB-EBc1 cells (AID 1347095); note: potency is the fitted concentration of half-maximal effect
In short: as §2

[8] = qHTS of pediatric cancer cell lines to identify multiple opportunities for drug repurposing: Primary screen for U-2 OS cells (AID 1347096); note: nearly all actives have a fitted effect of over 50% in size; note: potency is the fitted concentration of half-maximal effect
In short: (§3)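 Cells (500-1,000/well) rested 5 h, then received compounds for 48 h; metabolically active cells were measured by CellTiter-Glo luminescence. Final concentrations spanned up to 46 µM (MIPE, 11-point) or 0.59 nM-46 µM (NPC, 8-point) in primary screens, 11-point in follow-ups.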

[9] = qHTS of pediatric cancer cell lines to identify multiple opportunities for drug repurposing: Primary screen for SK-N-SH cells (AID 1347098); note: nearly all actives have a fitted effect of over 65% in size; note: potency is the fitted concentration of half-maximal effect
In short: as §3

[10] = qHTS of pediatric cancer cell lines to identify multiple opportunities for drug repurposing: Primary screen for NB1643 cells (AID 1347099); note: nearly all actives have a fitted effect of over 50% in size
In short: as §2

[11] = qHTS of pediatric cancer cell lines to identify multiple opportunities for drug repurposing: Primary screen for LAN-5 cells (AID 1347100); note: potency is the fitted concentration of half-maximal effect
In short: as §3

[12] = qHTS of pediatric cancer cell lines to identify multiple opportunities for drug repurposing: Primary screen for BT-12 cells (AID 1347101); note: nearly all actives have a fitted effect of over 25% in size; note: potency is the fitted concentration of half-maximal effect
In short: as §3

[13] = qHTS of pediatric cancer cell lines to identify multiple opportunities for drug repurposing: Primary screen for Rh18 cells (AID 1347102); note: nearly all actives have a fitted effect of over 65% in size; note: potency is the fitted concentration of half-maximal effect
In short: as §3

[14] = qHTS of pediatric cancer cell lines to identify multiple opportunities for drug repurposing: Primary screen for OHS-50 cells (AID 1347103); note: nearly all actives have a fitted effect of over 40% in size; note: potency is the fitted concentration of half-maximal effect
In short: as §3

[15] = qHTS of pediatric cancer cell lines to identify multiple opportunities for drug repurposing: Primary screen for RD cells (AID 1347104); note: nearly all actives have a fitted effect of over 55% in size
In short: as §2

[16] = qHTS of pediatric cancer cell lines to identify multiple opportunities for drug repurposing: Primary screen for MG 63 (6-TG R) cells (AID 1347105); note: nearly all actives have a fitted effect of over 50% in size; note: potency is the fitted concentration of half-maximal effect
In short: as §2

[17] = qHTS of pediatric cancer cell lines to identify multiple opportunities for drug repurposing: Primary screen for Saos-2 cells (AID 1347097); note: nearly all actives have a fitted effect of over 40% in size; note: potency is the fitted concentration of half-maximal effect
In short: as §2

Measured: Potency

Cc1ncc(CSSCc2cnc(C)c(O)c2CO)c(CO)c1O
inactive: [1] | [2] | [3] | [4] | [5] | [6] | [7] | [8] | [9] | [10] | [11] | [12] | [13] | [14] | [15] | [16]

CO/N=C1\CN(c2nc3c(cc2F)c(=O)c(C(=O)O)cn3C2CC2)CC1CN (stereo unspecified)
inactive: [1] | [2] | [3] | [4] | [5] | [6] | [7] | [8] | [17] | [9] | [10] | [11] | [13] | [14] | [16]

Oc1cc(O)c2c(c1)O[C@H](c1ccc(O)c(O)c1)[C@H](O)C2
inactive: [1] | [2] | [3] | [4] | [5] | [6] | [7] | [8] | [17] | [10] | [11] | [12] | [13] | [14] | [15] | [16]

CCCCC(CC)CN=C(N)NC(N)=NCCCCCCN=C(N)NC(N)=NCC(CC)CCCC (stereo unspecified)
active: [1] 21 µM | [2] 8.41 µM | [3] 1.06 µM | [4] 1.68 µM | [5] 5.31 µM | [6] 9.78 µM | [7] 10.6 µM | [8] 21.1 µM | [17] 9.44 µM | [9] 4.33 µM | [11] 5.31 µM | [12] 2.46 µM | [13] 8.41 µM | [14] 4.37 µM | [16] 6.68 µM

CN1CCN(C(c2ccccc2)c2ccccc2)CC1
inactive: [1] | [2] | [3] | [4] | [5] | [6] | [7] | [8] | [17] | [10] | [11] | [13] | [15] | [16]

OC[C@H]1O[C@H](O[C@]2(CCl)O[C@H](CCl)[C@@H](O)[C@@H]2O)[C@H](O)[C@@H](O)[C@H]1Cl
inactive: [1] | [2] | [3] | [4] | [5] | [6] | [7] | [8] | [9] | [10] | [11] | [12] | [13] | [14] | [15] | [16]

CCOc1ccc(NC(=O)CC(C)O)cc1 (stereo unspecified)
inactive: [1] | [2] | [3] | [4] | [5] | [6] | [7] | [8] | [9] | [10] | [11] | [13] | [14]

CC1(C)OC[C@@H](COC(=O)CCc2ccc(OC[C@@H](O)CNCCNC(=O)N3CCOCC3)cc2)O1
inactive: [1] | [2] | [3] | [4] | [5] | [6] | [7] | [8] | [17] | [9] | [10] | [11] | [13] | [14] | [16]

CC(C)COC(=O)c1ccc(N)cc1
inactive: [1] | [2] | [3] | [4] | [5] | [6] | [7] | [8] | [17] | [10] | [11] | [12] | [13] | [14]

CC(O)C(=O)O (stereo unspecified)
inactive: [1] | [2] | [3] | [4] | [5] | [6] | [7] | [8] | [17] | [9] | [10] | [11] | [13] | [14] | [15] | [16]

CC(C)(C(=O)c1cccnc1)c1cccnc1
inactive: [1] | [2] | [3] | [4] | [5] | [6] | [7] | [8] | [9] | [10] | [11] | [12] | [13] | [14] | [15] | [16]

Cc1c(C(C)C)c(=O)n(-c2ccccc2)n1C
inactive: [1] | [2] | [3] | [4] | [5] | [6] | [7] | [8] | [9] | [10] | [11] | [12] | [13] | [14] | [15]

CC(=O)OCC(=O)[C@@]1(O)CC[C@H]2[C@@H]3CCC4=CC(=O)C=C[C@]4(C)[C@H]3[C@@H](O)C[C@@]21C
inactive: [1] | [2] | [3] | [4] | [5] | [6] | [7] | [8] | [17] | [9] | [10] | [11] | [13] | [15] | [16]
